Hits are enriched below; roughly 4.7% of the tested compounds scored in any of these assays.
ALR H2O2 inh: blocks human ALR sulfhydryl oxidase activity | purified ALR, DTT oxidation, H2O2 HRP-luminol luminescence | inhibition, % (concentration not given with the values) | 290,000 compounds, 3.8% hits | AID 485317;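 active means mean replicate inhibition above about 79%, with every replicate also reaching it, limit read from the data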
Target sequence (P55789 whole entry, looked up): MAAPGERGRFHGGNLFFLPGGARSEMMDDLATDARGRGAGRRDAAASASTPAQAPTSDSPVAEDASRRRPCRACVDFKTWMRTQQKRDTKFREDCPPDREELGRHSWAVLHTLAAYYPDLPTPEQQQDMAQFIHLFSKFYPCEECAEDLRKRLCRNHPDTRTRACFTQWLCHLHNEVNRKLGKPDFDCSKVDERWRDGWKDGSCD
PABP polyA inh: blocks human PABP binding to poly(A) RNA; fluorescence polarization; inhibition, % at 35 µM; 290,000 compounds, 1% hits; P11940; AID 2014;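 further: calls also rest on retests at 20 µM and on dose response follow-up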
Efflux pump inh: blocks antifungal efflux pumps in multiplex yeast assay; S. cerevisiae Candida pump triplex, Nile Red efflux; inhibition, % at 10 µM; 330,000 compounds, 0.44% hits;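 active means plate passing quality check with inhibition over a set limit, or well fluorescence over plate mean plus 4 SD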;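 further: Nile Red retained in pooled yeast measured as flow cytometry median fluorescence; higher means more Nile Red kept so more efflux inhibition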
SUMO HTRF inh: SUMOylation inhibition. P63279. HTRF SUMOylation assay, SAE1/SAE2 + UBC9, in vitro. inhibition, % at 35 µM. 290,000 compounds, 0.36% hits. AID 2006; in the data active means inhibition above about 50%, passing the limit was not always enough
Target sequence (P63279 whole entry, looked up): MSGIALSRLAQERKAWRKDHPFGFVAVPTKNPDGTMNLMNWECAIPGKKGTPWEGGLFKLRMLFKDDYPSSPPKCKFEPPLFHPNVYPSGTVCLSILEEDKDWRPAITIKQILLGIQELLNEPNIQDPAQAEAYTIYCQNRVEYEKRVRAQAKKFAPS
PABP1 MLLE inh: inhibitors of microRNA-mediated deadenylation, human PABP1 MLLE binding; inhibition, % at 20 µM; AID 588489; GST-MLLE / FITC-PAM2 fluorescence polarization; 360,000 compounds, 0.36% hits; P11940; in the data active means inhibition above about 35%, passing the limit was not always enough
eIF4H FP inh: inhibitors of RNA binding by human eIF4H | Q15056 | eIF4H fluorescence polarization binding assay | inhibition, % at 35 µM | 290,000 compounds, 0.94% hits | AID 2012;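 further: calls also rest on retests at 20 µM and on dose response follow-up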
Large screens that a line does not name were inactive. Unless noted, how the calls were made is not given here.

O=C(Nc1ccc(S(=O)(=O)Nc2ncccn2)cc1)c1ccc2ncsc2c1	ALR H2O2 inh 99.0
COc1cccc(-n2sc3c(c2=S)-c2cc(OC)ccc2NC3(C)C)c1	none
C=CCCC(=O)N1C[C@H]2CON(C)[C@H]2C[C@H]1c1cccc(N2CCOCC2)c1	none (no result: ALR H2O2 inh, PABP polyA inh, Efflux pump inh, SUMO HTRF inh, eIF4H FP inh)
COc1ccc(C(=O)CSc2[nH]c(=O)cc(C(F)(F)F)c2C#N)cc1	ALR H2O2 inh 98
Cc1ccc2c(c1)C(=C(C#N)C#N)CCN2	none (no result: ALR H2O2 inh, PABP polyA inh, Efflux pump inh, SUMO HTRF inh, eIF4H FP inh)
COc1ccc(-n2cnc3cc(NCc4ccccn4)ccc32)cc1	none
COc1ccc(CCNC(=O)C(=O)NCC2OCCN2S(=O)(=O)c2ccc(OC)cc2)cc1 (stereo not given)	none
CCOC(=O)c1c(/N=C/N(C)C)sc(/C=N/Nc2ccccc2)c1-c1ccccc1	none
CCn1c(SCC(=O)Nc2ccc(N3CCOCC3)cc2)nnc1-c1ccco1	ALR H2O2 inh 98 (no result: PABP polyA inh, SUMO HTRF inh, eIF4H FP inh)
COc1cccc(NC(=O)Nc2nnc(-c3ccccc3SCc3ccccc3)s2)c1	SUMO HTRF inh 55.2
Cc1ccccc1Nc1c(-c2cccnc2)nc2ccccn12	none
COc1ccc(S(=O)(=O)N2CCN=C2SCc2cccnc2)cc1	ALR H2O2 inh 99
CC(C)(C)c1nnc2sc(SCC(=O)N3CCc4ccccc43)nn2c1=O	none
NCCCCc1cn(CC(=O)N2CCNCC2)nn1	PABP polyA inh 57
CN(C)CCCn1c2c(c(SCC(=O)Nc3ccc4c(c3)OCCO4)nc1=O)CCC2	ALR H2O2 inh 99 (no result: PABP polyA inh, SUMO HTRF inh, eIF4H FP inh)
Cc1oc2cc(O)ccc2c(=O)c1Oc1ccc(F)cc1	none
O=C1C=C(c2cc(C(F)(F)F)cc(C(F)(F)F)c2)C[C@@H](c2ccc(Cl)cc2)C1	none (no result: PABP polyA inh, SUMO HTRF inh, eIF4H FP inh)
COc1ccc(-c2nc3ccc(C)cn3c2CC2CCCCC2)cc1OC	none (no result: ALR H2O2 inh, PABP polyA inh, Efflux pump inh, SUMO HTRF inh, eIF4H FP inh)
CCC1=C(OC(=O)N(CC)CC)N2C(=O)OC(=NCC3CC3)[C@]2(Cc2ccccc2)[C@H]2C1=CC[C@H]1C(=O)N(c3ccccc3)C(=O)[C@H]12	Efflux pump inh 3.8
CC1=NN(c2ccccc2)C(=O)C1c1ccccc1 (stereo not given)	ALR H2O2 inh 94
CC(C)NC(=O)N1c2ccccc2Sc2ccccc21	none
COc1ccc(Nc2c3c(nc4ccccc24)CCC3)cc1	ALR H2O2 inh 99
CN(C)c1ccc(C2N(c3ccc(F)cc3)C(=O)C3CCCN32)cc1 (stereo not given)	ALR H2O2 inh 97
COc1ccc(N2CCN(C(c3ccc4ncccc4c3)c3nnnn3C(C)C)CC2)cc1 (stereo not given)	ALR H2O2 inh 76
O=C(Nc1ccc(N2CCOCC2)cc1)C1CC(O)CN1S(=O)(=O)c1ccc(Cl)cc1 (stereo not given)	ALR H2O2 inh 78.0
CC(=O)Nc1ccc(-c2csc(NNC(=O)c3ccccc3)n2)cc1	ALR H2O2 inh 100
Cn1c(N)c(C(=O)COC(=O)Cc2ccc(Cl)c(Cl)c2)c(=O)n(C)c1=O	none (no result: ALR H2O2 inh, PABP polyA inh, SUMO HTRF inh, eIF4H FP inh)
Cc1ccc(C(=O)N/C(=C/c2ccco2)C(=O)O)cc1	PABP polyA inh 120, eIF4H FP inh 87
O=C(Nc1nnc(C2=COCCO2)o1)c1ccc([N+](=O)[O-])cc1	none
O=c1cc(O)n(C2CCCCCC2)c(=O)[nH]1	PABP polyA inh 17.3
O=C(CSc1ncc(-c2ccccc2)[nH]1)Nc1ccccc1	ALR H2O2 inh 99
S=c1nc(-c2cccc(Cl)c2)[nH][nH]1	ALR H2O2 inh 92.4
CCN(CC)c1ccc2c(C)c(CO)c(=O)oc2c1	ALR H2O2 inh 99
COc1ccc(CN(C)C(=O)c2[nH]c(C)c(C(C)=O)c2C)cc1F	none
S=c1[nH]nc(-c2cccnc2)n1/N=C/c1cccs1	ALR H2O2 inh 97.4
OCCn1nc(-c2ccccc2)cc1-c1ccccc1	none
O=C(N/N=C/c1sc2ccccc2c1O)c1cccc2ccccc12	none
CC1SC(C)C(=O)N(CC(=O)Nc2ccc([N+](=O)[O-])cc2)C1=O (stereo not given)	none
O=C(NC(=S)Nc1ccccc1)c1cncc(C#Cc2ccccc2)c1	PABP1 MLLE inh 40
CCN(CC)C(=O)C1=C(C)N(Cc2ccc(OC)cc2)C(=O)C(CC(=O)NC2CCCCC2)C1 (stereo not given)	none (no result: ALR H2O2 inh, PABP polyA inh, Efflux pump inh, SUMO HTRF inh, eIF4H FP inh)
COc1ccc(CCC(=O)NCC23CC4CC(CC(C4)C2)C3)cc1	none
CS(=O)(=O)c1ccc(N)c(SSc2cc(S(C)(=O)=O)ccc2N)c1	ALR H2O2 inh 98.7 (no result: PABP polyA inh, SUMO HTRF inh, eIF4H FP inh)
COc1ccc(-n2c(SCC(=O)Nc3ccccc3OC)nc(O)c(Cc3ccccc3)c2=O)cc1	none
O=C(CSc1nccn1Cc1ccccc1)NC1CCCC1	none

Screening results deposited in PubChem BioAssay by several laboratories.
